From PubChem
A3A deaminase: inhibitors of human APOBEC3A DNA deaminase. hit rate 0.41% among 330,000. P31941. AID 493011. inhibition, % at 20 µM. recombinant A3A, FAM/TAMRA ssDNA deamination fluorescence;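 active = at least 40% inhibition at 20 µM here, with at most 30% in a related deaminase screen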;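 note: plate controls were A3A with DMSO for no effect and wells lacking A3A enzyme for full effect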
Target sequence (P31941 whole entry, looked up): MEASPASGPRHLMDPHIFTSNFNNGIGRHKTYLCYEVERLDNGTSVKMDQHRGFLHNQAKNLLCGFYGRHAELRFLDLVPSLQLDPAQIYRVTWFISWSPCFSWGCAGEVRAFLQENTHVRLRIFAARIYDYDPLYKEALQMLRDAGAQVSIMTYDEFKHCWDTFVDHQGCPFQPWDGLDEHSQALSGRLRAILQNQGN
PHOSPHO1 block: blocks human PHOSPHO1 phosphatase activity; Q8TCT1; recombinant PHOSPHO1, absorbance phosphatase assay; inhibition, % at 13.3 µM; hit rate 1.1% among 290,000; in the data active = inhibition above about 60%
Target sequence (Q8TCT1 whole entry, looked up): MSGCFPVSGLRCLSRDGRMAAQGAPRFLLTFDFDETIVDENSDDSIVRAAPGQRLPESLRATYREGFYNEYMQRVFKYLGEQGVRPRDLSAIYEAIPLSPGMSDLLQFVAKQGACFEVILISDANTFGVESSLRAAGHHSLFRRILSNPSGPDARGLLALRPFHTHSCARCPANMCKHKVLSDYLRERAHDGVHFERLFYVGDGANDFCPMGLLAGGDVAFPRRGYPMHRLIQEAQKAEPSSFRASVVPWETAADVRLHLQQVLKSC
esBAF inh: blocks esBAF chromatin remodeling in mouse ES cells. Bmi1-luciferase knock-in reporter, 24 h; 100% = twice the neutral-well signal. reporter increase, % at 12.5 µM. hit rate 2% among 350,000. AID 602393; in the data active = activation above about 40%; inconclusive = no clear call, values can overlap the other calls;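 note: 0% = median of the plate's neutral control wells and 100% = double that signal; a rise in the Bmi1 reporter signal indicates esBAF inhibition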
Wnt act: activates Wnt/beta-catenin signaling in a reporter cell assay | hit rate 1.2% among 300,000 | activation, % at 9.35 µM | activator, plate reader; in the data active = activation above about 30%, passing the limit was not always enough; inconclusive = no clear call, values can overlap the other calls;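 note: 0% = neutral control wells and 100% = positive control wells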
A3G deaminase: blocks human APOBEC3G single-stranded DNA deamination; recombinant A3G, ssDNA deamination FAM/TAMRA fluorescence; inhibition, % at 20 µM; hit rate 0.28% among 330,000; AID 493012;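 active = inhibition of at least 40% at 20 µM, with no more than 30% in the related APOBEC3A deaminase screen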;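 note: plate controls were DMSO wells with A3G for no effect and wells lacking A3G enzyme for full effect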
MITF act: activators of MITF-driven TRPM1 promoter activity in SK-MEL-5 cells; SK-MEL-5 TRPM1-promoter luciferase, 24 h; % of positive control, neutral wells = 0; activation, % at 12.5 µM; hit rate 0.75% among 300,000; AID 588334;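 active = mean activation of at least 80% with every replicate also reaching 80%; inconclusive = mean reaches 80% but some replicate falls short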;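 note: 0% = neutral control wells and 100% = parthenolide positive control wells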
An asterisk follows results filed as active; ? = inconclusive; nt = not tested or not shown. Most compounds without a hit are left out; they make up all but 3.6% or so of the library.

SMILES | A3A deaminase | PHOSPHO1 block | esBAF inh | Wnt act | A3G deaminase | MITF act
Cn1c(CSCc2ccc(Cl)cc2)nnc1SCC(=O)Nc1nccs1 | 2 | -17 | 5 | -3 | -7 | -13
CCOc1ccc(/C=N/NC(=O)C(C)N(c2ccc(OC)cc2)S(C)(=O)=O)cc1 (stereo not given) | -3 | 21 | -3 | nt | -1 | 6
O=C(OCc1ccccc1)N1CCC2CC1c1cc(-c3ccccc3)ccc12 (stereo not given) | nt | nt | 8 | -2 | nt | 33
CCOc1ccc(NC(=S)NC(=O)/C=C/c2ccco2)cc1 | -7 | 14 | 21 | 4 | -4 | 10
Cc1ccc(S(=O)(=O)/N=C2/C=C(Sc3ncn[nH]3)C(=O)c3ccccc32)c(C)c1 | nt | 76* | nt | nt | nt | nt
CN1C(=O)c2cc(NC(=O)c3ccc(C(F)(F)F)cc3)ccc2OC[C@@H]2O[C@H](CC(=O)NC3Cc4ccccc4C3)CC[C@H]21 | nt | nt | 11 | nt | nt | nt
COc1ccc(-c2nn(-c3ccccc3)cc2CO)cc1 | -3 | -7 | 17 | 12 | -2 | 51
Cc1ccc(-c2nc(C=Nc3ccccc3)c(O)o2)cc1 | 0 | -10 | nt | 3 | -1 | 43
N#C/C(=C\c1ccc(Sc2ccccc2)o1)c1nc2ccccc2[nH]1 | 0 | -6 | nt | -3 | -7 | 121*
Cc1cccc(-c2ccc3c(c2)C2CC3CCN2C(=O)OCc2ccccc2)c1 (stereo not given) | nt | nt | 5 | -2 | nt | 1
O=C(CCCC(=O)c1ccc(O)cc1)c1ccc(O)cc1 | -8 | nt | 30 | 56* | -13 | 98*
CN1C(=O)c2cc(NC(=O)c3ccc(F)cc3)ccc2OC[C@H]2O[C@H](CC(=O)NCC3CC3)CC[C@H]21 | nt | nt | -1 | nt | nt | nt
O=c1c2ccccc2nc2n1CCC2 | -4 | 22 | nt | -4 | -6 | -7
COc1ccc(-c2ccc(C(=O)NCc3ccccc3)c3occc23)c(C)c1 | nt | nt | 50* | 10 | nt | nt
COCCn1c(SCc2nc3sc(C(=O)OC)c(C)c3c(=O)[nH]2)nc2ccccc21 | 2 | 92* | 4 | 2 | -3 | 10
CS(=O)(=O)N(Cc1ccccc1)c1ccc(C(=O)N2CCN(c3cccc(Cl)c3)CC2)cc1 | 0 | -15 | nt | -2 | -2 | 28
COc1ccc2c(c1)c(=O)oc1cc(OCC(=O)N3CCCC(C)C3)ccc12 (stereo not given) | 8 | -10 | 7 | nt | -5 | -1
Cc1cccc(Oc2coc3cc(O)ccc3c2=O)c1 | -5 | 35 | 59* | 9 | 0 | nt
CCC(=O)N[C@@H]1CC[C@H](CCn2cc(-c3cccc(OC)c3)nn2)O[C@@H]1CO | nt | nt | 0 | nt | nt | nt
C[C@H](CO)N1C[C@H](C)[C@H](CN(C)S(=O)(=O)c2ccc(Cl)cc2)Oc2c(NC(=O)c3ccc(-c4nccs4)cc3)cccc2C1=O | nt | nt | -2 | nt | nt | nt
COCC(=O)N1C[C@H]2[C@@H](c3ccccc31)[C@@H](CO)N2C(=O)C1CCCCC1 | nt | nt | 1 | nt | nt | nt
O=C(O)c1ccc(-n2cc(C(=O)c3ccccc3O)cn2)cc1 | 0 | nt | 7 | 4 | -10 | 12
CCCCCCCCN1C(=O)[C@@H](CC(=O)N2CCCCC2)C[C@@]2(C(=O)OC)C1=C[C@H](C(C)(C)C)O[C@@H]2C | nt | nt | nt | -20 | nt | nt
COc1cccc(C=Cc2nccc3ccccc23)c1OC | nt | nt | 25 | 59* | nt | nt
COc1ccc2sc(C)[n+](C)c2c1 | 25 | -19 | -4 | 0 | 15 | -5
SMILES | A3A deaminase | PHOSPHO1 block | esBAF inh | Wnt act | A3G deaminase | MITF act
C[C@@H]1CN([C@@H](C)CO)C(=O)c2cc(NS(=O)(=O)c3cn(C)cn3)ccc2O[C@@H](C)CCCCO[C@@H]1CN(C)S(=O)(=O)c1ccccc1 | nt | nt | -1 | nt | nt | nt
COC(=O)C1=C(C)N(Cc2ccccc2)C(=NCC2CC2)N[C@H]1c1ccccc1 | 39 | nt | -12 | 8 | 7 | -10
N/C(=N\OC(=O)CSc1ccccc1)c1ccc([N+](=O)[O-])cc1 | 0 | -9 | nt | 39* | -2 | 25
Cc1noc(C)c1S(=O)(=O)Nc1ccc2c(c1)C(=O)N([C@@H](C)CO)C[C@@H](C)[C@H](CN(C)S(=O)(=O)c1ccccc1)OCCCC[C@@H](C)O2 | nt | nt | 0 | nt | nt | nt
c1ccc(-c2cnnc(SCc3cn4cccnc4n3)n2)cc1 | 7 | 76* | 1 | nt | -1 | 5
C[C@H](CO)N1C[C@H](C)[C@@H](CN(C)C(=O)C2CCCCC2)Oc2ncc(C#Cc3ccccc3F)cc2C1=O | nt | nt | 0 | nt | nt | nt
C/C=C/c1cccc(-c2nc(C(=O)NCc3ccc(OC)cc3)cc3c2[C@@H](CCO)N([S@](=O)C(C)(C)C)C3)c1 | nt | nt | 10 | nt | nt | nt
C#CCSc1nnc(-c2ccc(OC)cc2)o1 | -2 | 69* | 43* | 38* | -4 | 68
CCC(=O)N1C[C@H](O)COC[C@@H]2O[C@@H](CC(=O)N3CCCCC3)CC[C@H]21 | nt | nt | -5 | nt | nt | nt
CC(=O)Nc1ccc(NC(=O)c2ccc(-c3ccccc3Cl)o2)cc1 | -4 | nt | 43* | 4 | -16 | 57
C(=N\Nc1nn[nH]n1)/c1ccccc1 | -3 | 71* | 0 | -1 | -3 | 0
COc1ccc(-c2c(C)nn(-c3ccccc3)c2N)cc1 | -1 | -9 | 63* | 13 | -2 | 103*
Cc1cccc(N2CCN(C(=O)CNC(=O)c3ccccc3)CC2)c1C | -2 | 28 | 50* | 8 | -5 | nt
COc1ccc(C(=O)/C=C/Nc2ccc(C)cn2)cc1OC | -2 | -51 | 60* | nt | -2 | 18
O=C([C@@H]1[C@@H](CO)[C@@H]2Cn3c(ccc(-c4cccnc4)c3=O)[C@H]1N2Cc1ccncc1)N1CCOCC1 | nt | nt | -1 | nt | nt | nt
O=C(CCc1cn2ccccc2n1)NC1CCCc2c1cnn2-c1ccccc1F (stereo not given) | -5 | 75* | -6 | 1 | -9 | -6
COc1ccc(-c2cc(=O)c3c(O)cc(O)cc3o2)cc1 | 1 | nt | 25 | 64* | 2 | 112*
C=CCn1c(C)nc2c(sc3nc4c(cc32)COC(C)(C)C4)c1=O | -4 | 28 | nt | 46* | -8 | 66
COc1ccc(-c2nnc(-c3ccccc3O)o2)cc1 | 3 | 35 | 4 | 44* | -5 | 56
COc1cccc(-c2cnc3c(c2)C(=O)N([C@H](C)CO)C[C@H](C)[C@H](CN(C)C(=O)CC2CC2)O3)c1 | nt | nt | -5 | nt | nt | nt
NC(=O)c1ccc(N2CCCCC2)c(N2C(=O)C3C4C=CC(C4)C3C2=O)c1 (stereo not given) | -10 | -14 | -1 | nt | -5 | -7
O=C(Nc1cccnc1Cl)c1noc2c1CCc1ccccc1-2 | -3 | -17 | nt | 37* | -10 | 70
O=C(NC1CCCCCC1)c1cc(=O)[nH]c2ccc(S(=O)(=O)N3CCOCC3)cc12 | 35 | 16 | nt | 0 | 5 | 7
Cc1cc(-c2nc3ccccc3s2)ccc1N | nt | nt | nt | -2 | nt | nt
C[C@@H]1CN([C@H](C)CO)C(=O)c2cc(NC(=O)CCC(F)(F)F)ccc2O[C@@H](C)CCCCO[C@@H]1CN(C)S(=O)(=O)c1ccc(Cl)cc1 | nt | nt | -4 | nt | nt | nt
Cc1nc2sc(C(=O)Nc3ccccc3)c(N)c2c(C)c1[N+](=O)[O-] | 3 | 2 | nt | 36* | -4 | 45
CCOC(=O)c1c(-c2ccsc2)csc1N | -1 | 92* | -10 | nt | 1 | 0
